Our source for the ΔTm values is ChEMBL document CHEMBL5724796, “Tm Shift (DSF) assay results for EUbOPEN Chemogenomics Library” (2024).

Holding throughout (settings): Compound concentration 20.0 uM
Test [1] concerns the target Tyrosine-protein kinase ABL1 (Homo sapiens) (UniProt P00519).
Test [2] deals with Bromodomain-containing protein 4 (Homo sapiens) (UniProt O60885).
For test [3], the target named is Cyclin-dependent kinase 2 (Homo sapiens) (UniProt P24941).
The target in test [4] is Casein kinase I isoform delta (Homo sapiens) (UniProt P48730).
Casein kinase I isoform delta (Homo sapiens), sequence (P48730 whole entry, looked up, canonical isoform): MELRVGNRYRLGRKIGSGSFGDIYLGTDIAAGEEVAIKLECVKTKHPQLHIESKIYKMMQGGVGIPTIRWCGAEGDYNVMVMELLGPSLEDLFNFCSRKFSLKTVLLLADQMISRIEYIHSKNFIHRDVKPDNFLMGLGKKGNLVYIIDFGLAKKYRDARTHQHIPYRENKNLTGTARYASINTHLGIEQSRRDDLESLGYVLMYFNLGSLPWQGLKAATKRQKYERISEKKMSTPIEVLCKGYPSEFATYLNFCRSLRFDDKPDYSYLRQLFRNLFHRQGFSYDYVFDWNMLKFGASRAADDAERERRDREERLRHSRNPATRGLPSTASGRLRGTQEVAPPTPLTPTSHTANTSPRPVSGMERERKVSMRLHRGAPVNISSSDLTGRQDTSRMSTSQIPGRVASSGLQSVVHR
For test [5], the target named is Glycogen synthase kinase-3 beta (Homo sapiens) (UniProt P49841).
Glycogen synthase kinase-3 beta (Homo sapiens), sequence (P49841 whole entry, looked up): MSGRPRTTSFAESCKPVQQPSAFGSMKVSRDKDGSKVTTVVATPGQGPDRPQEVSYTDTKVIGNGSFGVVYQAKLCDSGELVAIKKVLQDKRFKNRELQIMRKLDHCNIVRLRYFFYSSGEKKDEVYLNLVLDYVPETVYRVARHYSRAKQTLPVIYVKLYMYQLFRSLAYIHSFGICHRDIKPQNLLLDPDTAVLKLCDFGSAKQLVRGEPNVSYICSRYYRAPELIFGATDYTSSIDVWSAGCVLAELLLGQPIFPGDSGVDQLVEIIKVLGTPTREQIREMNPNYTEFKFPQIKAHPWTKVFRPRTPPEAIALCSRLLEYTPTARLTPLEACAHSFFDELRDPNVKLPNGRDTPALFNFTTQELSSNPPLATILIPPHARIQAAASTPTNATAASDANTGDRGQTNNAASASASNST
The target in test [6] is Mitogen-activated protein kinase 1 (Homo sapiens) (UniProt P28482).
Mitogen-activated protein kinase 1 (Homo sapiens), sequence (P28482 whole entry): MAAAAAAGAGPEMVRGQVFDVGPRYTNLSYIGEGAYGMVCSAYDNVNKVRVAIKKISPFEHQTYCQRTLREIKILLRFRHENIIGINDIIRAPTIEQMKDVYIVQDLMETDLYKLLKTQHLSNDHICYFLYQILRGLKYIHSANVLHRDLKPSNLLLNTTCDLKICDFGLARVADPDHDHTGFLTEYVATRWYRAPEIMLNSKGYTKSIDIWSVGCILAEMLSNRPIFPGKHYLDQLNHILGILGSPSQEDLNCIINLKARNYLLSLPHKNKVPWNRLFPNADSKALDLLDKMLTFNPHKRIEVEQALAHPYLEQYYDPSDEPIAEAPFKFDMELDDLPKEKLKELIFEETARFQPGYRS
The target of test [7] is T1, Aurora kinase A (Homo sapiens) (UniProt O14965).
T1 sequence (whole entry): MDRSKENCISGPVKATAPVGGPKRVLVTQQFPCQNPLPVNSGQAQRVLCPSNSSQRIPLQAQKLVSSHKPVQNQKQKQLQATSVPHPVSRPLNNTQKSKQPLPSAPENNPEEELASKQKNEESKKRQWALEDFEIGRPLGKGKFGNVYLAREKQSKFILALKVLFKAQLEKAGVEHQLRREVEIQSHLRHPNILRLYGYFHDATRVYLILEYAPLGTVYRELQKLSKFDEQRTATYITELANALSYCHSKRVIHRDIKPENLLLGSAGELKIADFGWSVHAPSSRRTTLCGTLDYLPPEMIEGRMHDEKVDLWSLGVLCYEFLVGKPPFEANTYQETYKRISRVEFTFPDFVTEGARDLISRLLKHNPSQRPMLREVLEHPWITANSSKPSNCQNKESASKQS

Test [8] addresses T2, Transcription intermediary factor 1-alpha (Homo sapiens) (UniProt O15164).
T2 sequence (whole entry): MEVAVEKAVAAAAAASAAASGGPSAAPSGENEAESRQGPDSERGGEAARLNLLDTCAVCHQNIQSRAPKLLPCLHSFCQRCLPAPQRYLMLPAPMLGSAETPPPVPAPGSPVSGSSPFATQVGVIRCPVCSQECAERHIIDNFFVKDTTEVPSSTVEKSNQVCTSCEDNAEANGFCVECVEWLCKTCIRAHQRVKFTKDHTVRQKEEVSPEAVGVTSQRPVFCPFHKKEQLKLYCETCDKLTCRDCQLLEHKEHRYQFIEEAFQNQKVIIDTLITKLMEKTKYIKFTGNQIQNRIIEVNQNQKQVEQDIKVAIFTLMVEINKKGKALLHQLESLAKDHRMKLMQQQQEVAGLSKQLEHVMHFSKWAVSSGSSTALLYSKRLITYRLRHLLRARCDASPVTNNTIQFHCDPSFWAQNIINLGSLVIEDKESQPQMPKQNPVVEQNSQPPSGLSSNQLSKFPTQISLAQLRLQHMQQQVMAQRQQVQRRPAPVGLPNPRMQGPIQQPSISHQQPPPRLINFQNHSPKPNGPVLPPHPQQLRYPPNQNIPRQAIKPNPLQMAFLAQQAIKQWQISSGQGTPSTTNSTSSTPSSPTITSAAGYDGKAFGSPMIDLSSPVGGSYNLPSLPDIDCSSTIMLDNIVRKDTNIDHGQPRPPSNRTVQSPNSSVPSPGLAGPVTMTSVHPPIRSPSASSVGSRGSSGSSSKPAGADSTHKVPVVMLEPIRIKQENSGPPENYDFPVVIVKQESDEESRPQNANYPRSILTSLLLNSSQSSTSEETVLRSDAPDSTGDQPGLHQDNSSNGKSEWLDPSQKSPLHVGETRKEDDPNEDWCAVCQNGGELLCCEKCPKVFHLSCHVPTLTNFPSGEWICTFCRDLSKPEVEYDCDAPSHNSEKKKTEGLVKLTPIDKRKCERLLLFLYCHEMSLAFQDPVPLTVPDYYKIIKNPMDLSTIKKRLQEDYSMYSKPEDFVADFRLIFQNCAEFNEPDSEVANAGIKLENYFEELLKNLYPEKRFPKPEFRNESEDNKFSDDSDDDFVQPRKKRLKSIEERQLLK

Several values for one entry are separate records, joined by “and”; a condition that tells them apart may be missing. Equal entries are not always repeated.

Tyrosine-protein kinase ABL1 (Homo sapiens), sequence (P00519 whole entry): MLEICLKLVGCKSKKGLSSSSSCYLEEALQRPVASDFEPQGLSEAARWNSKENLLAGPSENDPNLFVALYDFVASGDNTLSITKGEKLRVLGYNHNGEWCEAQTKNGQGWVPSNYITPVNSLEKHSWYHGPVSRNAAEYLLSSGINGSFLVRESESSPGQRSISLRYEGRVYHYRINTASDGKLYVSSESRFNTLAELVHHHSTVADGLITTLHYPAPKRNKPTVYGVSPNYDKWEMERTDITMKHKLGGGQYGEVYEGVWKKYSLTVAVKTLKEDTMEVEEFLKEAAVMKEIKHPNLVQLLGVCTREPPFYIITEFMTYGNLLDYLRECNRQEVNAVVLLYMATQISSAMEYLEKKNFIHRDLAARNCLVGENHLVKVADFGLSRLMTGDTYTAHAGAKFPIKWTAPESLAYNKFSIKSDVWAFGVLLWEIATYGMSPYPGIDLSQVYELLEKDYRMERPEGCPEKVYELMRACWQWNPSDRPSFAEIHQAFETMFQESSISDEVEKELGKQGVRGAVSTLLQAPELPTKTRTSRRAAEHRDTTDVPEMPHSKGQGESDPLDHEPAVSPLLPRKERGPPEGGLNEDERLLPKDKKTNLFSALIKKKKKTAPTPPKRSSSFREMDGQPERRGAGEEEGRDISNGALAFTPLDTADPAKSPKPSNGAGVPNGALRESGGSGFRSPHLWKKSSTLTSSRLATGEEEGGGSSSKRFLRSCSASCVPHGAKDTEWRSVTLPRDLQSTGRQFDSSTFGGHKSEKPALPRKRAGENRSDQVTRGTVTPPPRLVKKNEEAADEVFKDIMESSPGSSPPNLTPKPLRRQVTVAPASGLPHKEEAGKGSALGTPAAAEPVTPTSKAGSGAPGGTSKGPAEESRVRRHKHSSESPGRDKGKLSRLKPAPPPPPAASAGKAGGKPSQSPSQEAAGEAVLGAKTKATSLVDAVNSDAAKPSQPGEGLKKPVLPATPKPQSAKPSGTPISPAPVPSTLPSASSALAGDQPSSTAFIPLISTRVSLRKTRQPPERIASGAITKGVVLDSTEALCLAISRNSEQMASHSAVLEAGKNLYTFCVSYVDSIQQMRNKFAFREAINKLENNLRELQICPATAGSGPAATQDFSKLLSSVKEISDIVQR

As for `COc1ccc(N2CCN(C(=O)c3cc4c(s3)-c3ccccc3S(=O)(=O)C4)CC2)cc1`, the ΔTm in test [1] is 0.15 °C; in test [2], -2.04 °C; in test [3], 0.12 °C; in test [4], -0.01 °C; in test [5] it was -0.71 °C; in test [6] it was 0.36 °C. Besides, the results for the ΔTm in test [7] and in test [8] were -1.67 °C and 0.69 °C, respectively.

For the compound `O=c1[nH]ccc2cc(F)c(NS(=O)(=O)c3ccc(N4CC[C@@H](O)C4)s3)cc12`, the ΔTm was 0.78 °C in test [1]; -1.78 °C in test [2]; 0.35 °C in test [3]; 0.39 °C in test [4]; -0.79 °C in test [5]; 0.11 °C in test [6]. In addition, the results for the ΔTm in test [7] and in test [8] were -0.16 °C and -0.69 °C, respectively.

As for `O=C(NO)C(c1ccc(-c2ncc(C(F)(F)F)cn2)cc1)c1ccccc1F` (configuration not stated), the ΔTm in test [1] is 0.91 °C; in test [2], -2.36 °C; in test [3], 0.08 °C; in test [4], 0.69 °C; in test [5], -0.7 °C; in test [6], 0.1 °C. Moreover, the figures for the ΔTm in test [7] and in test [8] were 0.24 °C and -0.84 °C, respectively.

For `O=c1[nH]c(CS[C@H]2CC[C@H](O)CC2)nc2cc(OCC3CC3)cc(F)c12`, the shift in melting temperature (ΔTm) in test [1] was 0.58 °C; in test [2], -1.62 °C; in test [3], -0.32 °C; in test [4], -5.43 °C; in test [5], 0 °C; in test [6] it was 0.1 °C. Further, the ΔTm in test [7] is -0.76 °C; in test [8] it was -0.56 °C.

`N[C@H](C(=O)O)[C@H](OCc1cccc(NC(=O)c2ccc(C(F)(F)F)cc2)c1)C(=O)O`: the ΔTm in test [1] is 0.24 °C; in test [2], -3.61 °C; in test [3], -0.09 °C; in test [4] it was -0.32 °C; in test [5], -0.8 °C; in test [6] it was 0.12 °C. For the same compound, the ΔTm in test [7] was -2.5 °C; in test [8], 0.13 °C.

In the case of `Cc1ncc(Cl)cc1NCc1ccc(C(=O)N[C@@H](CC2CCCC2)C(=O)NC2CC2)s1`, the ΔTm in test [1] (Protein concentration 2.0 uM) came to 2 °C.

On to `CC(C)Oc1ccc(C=O)cc1`, for which the ΔTm is 0.27 °C in test [1]; -1.93 °C in test [2]; -0.05 °C in test [3]; 0.18 °C in test [4]; -0.88 °C in test [5]; 0.02 °C in test [6]. In addition, the ΔTm in test [7] is -1.79 °C; in test [8] it was -0.93 °C.

As to `COc1ccc2c(c1)OC(C)(C)C(c1ccccc1)C2c1ccc(OCCN2CCCC2)cc1` (configuration not stated), the ΔTm was -0.02 °C in test [1]; -3.83 °C in test [2]; -2.04 °C in test [3]; -0.1 °C in test [4]; 0 °C in test [5]; -2.68 °C in test [6]. The values for the ΔTm in test [7] and in test [8] were 0.51 °C and -3.44 °C, respectively.

Regarding `CNCc1ccc(-c2cc3cc(F)cc(C(N)=O)c3o2)cc1`, the ΔTm was 0.6 °C in test [1]; -0.09 °C in test [2]; 1.2 °C in test [3]; 0.55 °C in test [4]; 0.51 °C in test [5]; 0.83 °C in test [6]. Further, the ΔTm in test [7] was -1.29 °C; in test [8], 0.67 °C.

For the compound `COc1cc(Oc2ccnc3cc(OC)c(OC)cc23)ccc1NC(=O)NC(C)c1nccs1` (configuration not stated), the ΔTm in test [1] is 9.54 °C; in test [2], -3.36 °C; in test [4], 0.28 °C; in test [5], -1.46 °C; in test [6] it was -9.78 °C; in test [7], -0.11 °C. For the same compound, in test [8], the ΔTm was -0.38 °C.

Take `CCn1c(=S)[nH]c2cc3c(NCc4ccccc4N4CCC(CO)CC4)ncnc3cc21`: the ΔTm in test [1] was 0.75 °C; in test [2], 4.86 °C; in test [3] it was -0.14 °C; in test [4], 0.33 °C; in test [5], -0.82 °C; in test [6] it was 0.17 °C. In addition, the shift in melting temperature (ΔTm) in test [7] was -1.92 °C; in test [8], -0.23 °C.

`CC(C)Cc1nn(C)c(=O)c2c(SCCCO)n(Cc3cccc4ccccc34)cc12`: the ΔTm in test [1] was -3.82 °C and -3.97 °C; in test [2], -4.1 °C and -4.31 °C; in test [3], -0.96 °C and -1.96 °C; in test [4], -8.7 °C and -11.7 °C; in test [5], -0.77 °C and -4.36 °C; in test [7] it was -2.79 °C and -2.11 °C. The ΔTm in test [8] was -0.87 °C and 0.82 °C.
